# ALOX12 inhib: inhibitors of human 12-lipoxygenase (ALOX12); P18054; purified 12-hLO, xylenol orange hydroperoxide absorbance; Potency, µM (top dose mostly 57.1 µM), inactives show at the highest dose activity change, negative = inhibition, actives largely listed as inhibitors; 150,000 compounds, 0.12% hits; AID 1452; active = well fitted curve in the direction sought with a large enough effect; inconclusive = small, poorly fitted or top-dose-only effect, or another doubt; inactive = no such curve, though single readings can be large; an effect the other way counts as inactive or inconclusive; also: potency is read from the fitted curve at half-maximal effect; nearly all actives have a fitted effect of over 55% in size
#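 Purified human 12hLO (150 nM), preincubated 15 min with compound, then 40 uM arachidonic acid for 30 min, room temperature, Hepes pH 7.0 with 0.01% Triton X-100. Hydroperoxide detected by ferrous iron/xylenol orange; 573/405 nm absorbance ratio gives reaction progress.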
# IMPase inh: IMPase inhibition in cells | P97697 | CHO-M1 cells, IP1 accumulation, HTRF TR-FRET ratio | inhibition (IP1 accumulation), % at 46.1 µM | 120,000 tested, under 10 active; active = well fitted curve in the direction sought with a large enough effect in the signal ratio, not every such curve was filed as active; inconclusive = small, poorly fitted or top-dose-only effect, or a change in a side signal; inactive = no such curve, though single readings can be large or run the other way; the % refers to the signal ratio;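 also: cells stimulated with carbachol in lithium chloride buffer; plate controls were DMSO basal wells for no effect and reference inhibitor wells for full effect; higher means more IMPase inhibition seen as more IP1 and lower FRET ratio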
#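 Cellular IMPase inhibition is scored as a rise in cytosolic IP1, detected by competitive TR-FRET between d2-labelled IP1 and a europium anti-IP1 antibody. M1-expressing CHO cells were stimulated with carbachol for 30 min at 37C, with lithium (50 mM LiCl) present in the buffer.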
# PNC assembly inh: inhibitors of perinucleolar compartment assembly. PC3M PTB-GFP, PNC prevalence imaging, 16 h; active compounds read low. activity change (PNC), negative = inhibition, % at 10 µM. 140,000 compounds, 3.1% hits. AID 2417;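 active = readout at or below -70, meaning at least 70% loss of cells showing the perinucleolar compartment, a nuclear body marking cancer cells; inconclusive = readout between -30 and a set limit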;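 also: plate controls were DMSO wells for no effect and camptothecin positive control wells for full effect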
#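 Read-out is percentage of cells bearing a perinucleolar compartment, from automated 20x imaging of fixed, Hoechst-stained PC3M PTB-GFP cells. Cells were seeded 4 h, then exposed 16 h to compound (23 nl of library stock) in duplicate plates.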
# HPGD inh: blocks human HPGD enzyme activity. purified HPGD, NADH fluorescence kinetic, PGE2 substrate. Potency, µM, for the others: at the top dose activity change, negative = inhibition, most hits filed as inhibitors. 150,000 compounds, 4.3% hits. AID 894; also: potency is read from the fitted curve at half-maximal effect
# Target sequence (P15428 whole entry, looked up): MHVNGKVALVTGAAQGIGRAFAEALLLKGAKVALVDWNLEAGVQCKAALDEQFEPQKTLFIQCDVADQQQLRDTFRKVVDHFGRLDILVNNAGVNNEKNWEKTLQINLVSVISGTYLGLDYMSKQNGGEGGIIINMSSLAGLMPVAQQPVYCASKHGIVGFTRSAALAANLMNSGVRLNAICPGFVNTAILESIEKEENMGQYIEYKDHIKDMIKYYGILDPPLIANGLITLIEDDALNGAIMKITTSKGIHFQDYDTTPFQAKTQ
#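 NADH formation kinetics: reaction with 30 uM PGE2 and 1 mM NAD+ (final), 20 nM enzyme, Tris-HCl pH 8 with Tween 20, after 15 min compound preincubation at room temperature. Fluorescence change, last versus first of five reads.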
# ALDH1A1 inh: ALDH1A1 (human) enzyme inhibition; P00352; Purified ALDH1A1, NADH fluorescence, propionaldehyde substrate; Potency, µM (titrated, usually from 75.3 µM), for the others: at the top dose activity, negative = inhibition, hits mostly inhibitors; 220,000 compounds, 7.3% hits; AID 1030;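 also: potency is read from the fitted curve at half-maximal effect; plate controls were no enzyme wells and a reference inhibitor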
# Target sequence (P00352 whole entry, looked up): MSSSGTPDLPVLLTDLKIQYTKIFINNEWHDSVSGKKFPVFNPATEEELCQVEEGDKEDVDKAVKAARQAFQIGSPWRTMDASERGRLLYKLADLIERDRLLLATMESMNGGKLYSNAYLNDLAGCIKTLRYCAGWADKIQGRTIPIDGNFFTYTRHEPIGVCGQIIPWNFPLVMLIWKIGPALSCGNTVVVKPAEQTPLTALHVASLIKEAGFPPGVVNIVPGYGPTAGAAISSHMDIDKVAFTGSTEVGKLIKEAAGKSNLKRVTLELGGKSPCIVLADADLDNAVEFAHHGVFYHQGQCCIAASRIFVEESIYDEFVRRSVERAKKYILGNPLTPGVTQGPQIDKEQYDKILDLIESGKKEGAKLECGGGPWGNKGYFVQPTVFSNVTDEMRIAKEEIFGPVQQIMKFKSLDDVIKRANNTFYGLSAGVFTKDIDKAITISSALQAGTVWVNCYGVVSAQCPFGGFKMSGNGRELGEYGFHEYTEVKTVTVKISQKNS
# IMPase Li cell: IMPase inhibition in cells with lithium potentiation | CHO-M1 cells, IP1 TR-FRET (IP-One), carbachol + lithium | Potency, µM (highest dose often 59.4 µM), for the others: at the top dose activity, negative = IMPase inhibition, usual class: inhibitors | 210,000 compounds, 0.35% hits | AID 1457; active = well fitted curve in the direction sought with a large enough effect; inconclusive = small, poorly fitted or top-dose-only effect, or another doubt; inactive = no such curve, though single readings can be large; an effect the other way counts as inactive or inconclusive;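 also: IP1 builds up when IMPase is blocked and the TR-FRET signal falls; potency is read from the fitted curve at half-maximal effect; plate controls were basal vehicle for no effect and high inhibitor control for full effect; nearly all actives have a fitted effect of over 50% in size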
#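 CHO cells stably expressing M1 receptor (2000/well) were cultured 16–30 h, then exposed to compounds with a small lithium addition for 30 min at 37C. IP1 was measured by TR-FRET competition; AC50 from Hill fits.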
# * = called active by the depositor; ? = inconclusive; / = not tested or not shown; [ ] = another dose, or the depositor's remark. Sampled rows, rich in hits. Any-hit rate of the full collection: about 11%. Unless noted, calls follow the shape of the dose curve; as a rule, active = well fitted inhibition curve with a large enough effect (not every such curve was filed as active); inconclusive = small, poorly fitted or top-dose-only effect, or another doubt; inactive = no such curve, though single readings can be large or run the other way. Unless noted, % is scaled to controls: 0 for no effect and ±100 for the full control effect.
SMILES,ALOX12 inhib,IMPase inh,PNC assembly inh,HPGD inh,ALDH1A1 inh,IMPase Li cell
CCCCCC(=O)N1c2ccccc2C(C)(c2ccccc2)CC1(C)C (stereo not drawn),/,0,/,/,/,/
S=C(NCC(c1ccco1)N1CCCC1)Nc1ccccc1 (stereo not drawn),/,/,/,/,-15%,?
CCOCCCn1c(=N)c(C(=O)NC(C)c2ccccc2)cc2c(=O)n3cccc(C)c3nc21 (stereo not drawn),/,-2,/,/,/,/
CCOC(=O)C1=C(C)NC(SCC(=O)O)=C(C#N)C1c1ccco1 (stereo not drawn),-7%,2,-13,?,?,6%[38.3 µM]
CCC(Oc1ccccc1)C(=O)NC1CCSC1=O (stereo not drawn),/,/,/,/,6.3µM*,?
O=C(/C=C/c1ccccc1)NC(=S)NNC(=O)c1cccnc1,-3%,0,30,-20%,-8%,12%[38.3 µM]
COc1ccc(-c2nc3cnc(OCc4ccccc4)nc3n(CCC#N)c2=O)cc1,/,/,/,/,?,22µM*
COc1ccc(CNC(=O)CSc2cc(=O)n(C)c3ccccc23)cc1,/,/,/,/,-9%,-14%
Cc1ccccc1NC(=O)CCC(=O)OCC(=O)c1cccc([N+](=O)[O-])c1,/,/,/,/,-14%,4%
O=[N+]([O-])c1ccc(O)c(/C=N/Nc2ccccc2Cl)c1,/,/,/,/,-7%,16%
C=CCC(O)(C#Cc1ccccc1)c1ccccc1 (stereo not drawn),5%,/,/,-4%,4%,8%
CN1CCN(C(=O)c2ccc(COc3ccc(C(C)(C)C)cc3)o2)CC1,-2%,18,13,-9%,2%,12%[38.3 µM]
CSc1nc(-c2ccco2)nn1S(=O)(=O)c1ccccc1,4%,2,?,14µM*,14µM*,25%[38.3 µM]
CN1CCN(C(=O)CCCOc2ccc(Cl)cc2Cl)CC1,-5%,10,-13,20µM*,?,17%[38.3 µM]
CCOc1nc(NCc2ccco2)nc(Nc2ccc(OC)cc2)n1,-13%,5,?,-13%,20µM*,45%[38.3 µM]
Cc1cc(C)c(C(N)=O)c(SCC(=O)c2ccc(Cl)cc2)n1,-13%,1,33,-1%,-4%,-4%[38.3 µM]
Cc1ccc(NC(=O)CN2C(=O)N/C(=C/c3cccn3-c3ccc(C(=O)O)cc3)C2=O)cc1,-3%,12,34,25µM*,-8%,5%
C=CCn1c(SCC(=O)N2CCCCC2)nc(O)cc1=O,-1%,3,44,0.32µM*,7%,17%[38.3 µM]
CC(=O)c1cccc(NC(=O)NC2CC3CCCC(C2)N3CC(C)C)c1 (stereo not drawn),8%,-5,-100*,-10%,-7%,6%
CN(C)c1nc(N(C)C)nc(N2CC(=O)N(c3ccccc3)C2=N)n1,/,/,/,/,1.4µM*,3%
COc1ccc(OC)c(C(=O)COC(=O)C2CC3CCCC(C2)C3=O)c1 (stereo not drawn),0%,10,?,-24%,7.1µM*,44%[38.3 µM]
O=C(C1=C[C@@H](c2ccc(C(F)(F)F)cc2)C[C@@H](OCc2ccc(CO)cc2)O1)N1CCN(Cc2ccc3c(c2)OCO3)CC1,/,/,/,/,13µM*,6%
CCc1sc(C(C2C(=O)CC(C)(C)CC2=O)C2C(=O)CC(C)(C)CC2=O)cc1[N+](=O)[O-],/,/,/,/,14µM*,15%
NCCS(=O)O,-6%,2,/,-6%,-2%,-3%
CCN(CC)c1ccc(C2NCC(c3ccc([N+](=O)[O-])cc3)O2)cc1 (stereo not drawn),2%,5,-21,-11%,0.28µM*,-6%
SMILES,ALOX12 inhib,IMPase inh,PNC assembly inh,HPGD inh,ALDH1A1 inh,IMPase Li cell
O=C(N[C@@H](c1ccccc1)[C@@H]1C[C@H]1C(=O)NCc1ccccc1)OCc1ccccc1,1%,/,/,-3%,?,4%
COc1ccc(NC(=S)NN(C)C(=S)Nc2ccc(OC)cc2)cc1,-3%,/,-114*,-22%,?,0%
O=C(Nc1ccc(C(=O)N2CCCCC2)cc1)C1CCCCC1,-6%,6,56,2µM*,?,2%[38.3 µM]
Cc1noc(C)c1-c1cc(NCc2ccccc2)ncn1,3%,/,/,-18%,5%,-1%
CC1=C(C#N)C(=O)NC(=O)/C1=C\c1ccc(-c2ccc(C)cc2[N+](=O)[O-])o1,/,/,/,/,13µM*,6%
CC(=O)NC1C(c2nc3ccccc3s2)=C(c2ccccc2)C(=O)N1c1ccc(C)cc1 (stereo not drawn),-4%,8,19,-24%,7.9µM*,4%[38.3 µM]
COc1ccc(C(=O)O)c(O)c1OC,-2%,/,/,-7%,-2%,-6%
Cc1ccc(C(=O)NC(O)C(Cl)Cl)cc1 (stereo not drawn),-4%,/,71,25µM*,7%,-9%
CCn1c(SCC(=O)c2cc(OC)ccc2OC)nnc1C(C)C,-9%,2,-19,-16%,28µM*,30%[38.3 µM]
CCCc1nc(SCC(=O)NNC(=O)c2ccc(OC)cc2)c2ccccc2n1,/,/,/,/,6%,10µM*
Cc1c(Cc2ccc3c(c2)OCO3)sc(NC(=O)c2ccccc2)c1C(N)=O,-4%,/,8,?,?,-5%
CSc1nsc(/C=C/Nc2cccc(Cl)c2)c1C#N,?,6,17,-5%,11µM*,-13%[38.3 µM]
O=C(NCc1ccco1)c1sc2ccccc2c1Cl,-4%,-6,8,16µM*,?,0%
CCOC(=O)CNS(=O)(=O)c1cc(-c2n[nH]c(=O)c3ccccc23)ccc1C,-6%,-4,17,3.5µM*,14µM*,6%[38.3 µM]
O=C(NC1=NCCS1)C1CCCCC1,/,/,/,/,7%,-5%
C=CC[C@@](C(C)=O)(C(=O)OC)C(NC(=O)OC)c1ccccc1 (stereo partly drawn),/,/,/,-8%,-1%,-1%
Cc1ccccc1NC(=O)c1c(NC(=O)c2ccncc2)sc2c1CCC(C(C)(C)C)C2 (stereo not drawn),/,8,/,/,/,/
CCOc1cc(-c2nc(-c3ccc(Br)cc3)no2)cc(OCC)c1OCC,/,-1,/,/,/,/
Cc1cccc(N2C(=O)CN(Cc3sccc3C)C2=S)c1,-2%,/,-16,14µM*,-1%,5%
O=C(NCc1ccco1)C1CCN(C(=O)c2cc3sccc3n2Cc2ccc(Cl)cc2)CC1,-9%,4,8,-6%,13µM*,30%[38.3 µM]
Cc1ccc(C(=O)NC2CCCCCC2)o1,5%,-2,38,25µM*,-4%,17%[38.3 µM]
O=S(=O)(N/N=C/c1ccc(OC2CSC2)cc1)c1ccccc1,1%,3,9,-12%,?,-4%
Cc1ccc(S(=O)(=O)n2nc(-c3ccccc3)nc2NCc2ccc(Cl)cc2)cc1,/,7,/,/,/,/
COC(=O)[C@@]1(Cc2ccc(F)cc2)[C@H]2c3cc(C(=O)N4CCCC4)n(CCc4ccccn4)c3C[C@H]2CN1C(=O)c1ccccc1,-1%,/,-97*,1%,14%,2%

# High-throughput results deposited in PubChem BioAssay by National Center for Advancing Translational Sciences (NCATS).
